Molecules are shown by their SMILES. Records with an inconclusive call do not appear. Where a call stands in place of a potency, no number is given. Active and inactive are the calls of the source. The call rests on the fitted dose curve; in most records, active means well fitted inhibition curve with a large enough effect; inconclusive means small, poorly fitted or top-dose-only effect; inactive means no such curve, though single readings can be large or run the other way.
Potency means the concentration at half of the fitted maximal effect.

The subject of the experiment is Zika virus NS2B-NS3 protease (unlinked). Put plainly: Optimization of GU AMC qHTS for Zika virus inhibitors: Unlinked NS2B-NS3 protease assay (AID 1347151). Further: nearly all actives have a fitted effect of over 80% in size. Particulars: recombinant ZIKV NS2B-NS3 protease, fluorogenic AMC substrate; series mostly up to 52.5 µM. The essentials:
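In this qHTS, compounds acted on 25 nM unlinked Zika NS2B–NS3 in pH 8.0 Tris/Tween buffer. Cleavage of an AMC peptide ran 15 min at room temperature, to about 20% conversion.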
With `CCCN1CCc2cccc3c2[C@H]1Cc1ccc(O)c(O)c1-3`, the Potency is 29.9 µM (active). The value for `CCCN1CCC[C@@H](c2cccc(O)c2)C1` was “inactive”. The result for `NC(N)=Nc1ccc2[nH]c3c(c2c1)C[C@@]1(O)[C@H]2Cc4ccc(O)c5c4[C@@]1(CCN2CC1CC1)[C@H]3O5` reads “inactive”; that for `CC12NC(Cc3ccccc31)c1ccccc12` (stereo unspecified), “inactive”; that for `C#CCN[C@H](C)Cc1ccccc1`, “inactive”.

In the case of `CC(C)(O)[C@@H]1C2OC(=O)[C@@H]1[C@]1(O)C[C@H]3O[C@]34C(=O)O[C@H]2[C@]14C` (tested in a mixture with another compound), the Potency entry is “inactive”. The value for `CC(C)NP(=O)(NC(C)C)OP(=O)(NC(C)C)NC(C)C` was “inactive”; that for `CN1CCc2cccc(Cl)c2CC1` was “inactive”. In the case of `CCCN1CC[C@@H]2c3cc(O)ccc3CC[C@@H]21`, the Potency result is “inactive”. Consider `O=C(NC1CN2CCC1CC2)c1cc2ccoc2cn1` (stereo unspecified), for which the Potency result is “inactive”.

As to `c1ccc2cc(CC3=NCCN3)ccc2c1`, the Potency result was “inactive”. The result for `Cc1o[nH]c(=O)c1CC(N)C(=O)O` (stereo unspecified) reads “inactive”; that for `C=CCN1CCC23c4c5ccc(O)c4O[C@H]2C(=O)CC[C@@]3(O)C1C5` (stereo partly specified), “inactive”; that for `Clc1cc(I)cc(Cl)c1NC1=NCCN1`, “inactive”. The result for `COc1ccc(OC)c(C(O)C(C)N)c1` (stereo unspecified) reads “inactive”. The result for `C[C@@H]1[C@@H]2Cc3ccc(O)cc3[C@@]1(C)CCN2CC1CC1` reads “inactive”; that for `CC[C@H](C)[C@H]1O[C@]2(C=C[C@@H]1C)C[C@@H]1C[C@@H](C/C=C(\C)[C@@H](O[C@H]3C[C@H](OC)[C@@H](O[C@H]4C[C@H](OC)[C@@H](O)[C@H](C)O4)[C@H](C)O3)[C@@H](C)/C=C/C=C3\CO[C@@H]4[C@H](O)C(C)=C[C@@H](C(=O)O1)[C@]34O)O2`, “inactive”.

Turning to `C[C@H](N)Cc1cccc(C(F)(F)F)c1`, the Potency result was “inactive”. The result for `CCCC[N+]1(C)C2CC(OC(=O)[C@H](CO)c3ccccc3)CC1C1OC12` (stereo partly specified) reads “inactive”; that for `CCCN1CCc2cc(O)cc3c2[C@H]1Cc1ccc(O)c(O)c1-3`, 26.7 µM (active). For the compound `Clc1ccc(N2CC3CCC(C2)N3)nn1`, the Potency result is “inactive”. `Cc1sc2ccccc2c1CC1=NCCN1`: the Potency was 26.7 µM (active). The value for `COc1ccc2c(c1)C13CCCCC1C(C2)N(C)CC3` (stereo unspecified) was “inactive”; that for `NCCc1ccc(S(=O)(=O)F)cc1` was “inactive”. The result for `NCCCP(=O)(O)O` reads “inactive”; that for `N[C@@]1(C(=O)O)CC[C@@H](C(=O)O)C1`, “inactive”; that for `CC1(C(=O)O)C2CCC(O2)C1(C)C(=O)O` (stereo unspecified), “inactive”. As for `NNC(=O)c1ccc(O)cc1`, the Potency result is “inactive”.

`C=CCN1C[C@@H](C)N([C@H](c2ccc(C(=O)N(CC)CC)cc2)c2cccc(OC)c2)C[C@@H]1C`: the Potency entry was “inactive”.

Consider `CN(N=O)c1cc(O)ccc1O`, for which the Potency entry was “inactive”. For the compound `COc1ccc2[nH]c3c(c2c1)CCNC3`, the Potency was 26.7 µM (active). The value for `N=C(N)c1ccc(CS(=O)(=O)F)cc1` was “inactive”; that for `CC(C)(C)c1o[nH]c(=O)c1CC(N)C(=O)O` (stereo unspecified) was “inactive”; that for `CCn1cnc2c(Nc3cccc(Cl)c3)nc(N[C@@H]3CCCC[C@@H]3N)nc21` was “inactive”. In the case of `NC(=O)c1ccc(OCC(O)CN2CC=C(c3ccc(F)cc3)CC2)cc1` (stereo unspecified), the Potency result was “inactive”. The result for `O=S1(=O)N(CCN2CC=C(c3c[nH]c4cc(F)ccc34)CC2)c2cccc3c2N1CCC3` reads “inactive”.

(Values after PubChem BioAssay (NCATS).)
